The source of these data is PubChem BioAssay (EPA / NIEHS).

For experiment [1], the target named is human Matrix Metalloproteinase-1 (MMP1), MMP1 (gene 4312) (UniProt P03956). Briefly: NVS_ENZ_hMMP1: NovaScreen (NVS) Enzymatic Assay for human Matrix Metalloproteinase-1 (MMP1) (AID 2283181). The method, boiled down: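 Cell-free fluorescent substrate assay of human MMP1, read after 1 h. A single 25 uM duplicate screen was followed by concentration series to a maximum of 50 uM for actives meeting threshold; inhibition analysed against DMSO baseline.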
Chain of human Matrix Metalloproteinase-1 (MMP1), MMP1 (gene 4312) (P03956 whole entry, looked up): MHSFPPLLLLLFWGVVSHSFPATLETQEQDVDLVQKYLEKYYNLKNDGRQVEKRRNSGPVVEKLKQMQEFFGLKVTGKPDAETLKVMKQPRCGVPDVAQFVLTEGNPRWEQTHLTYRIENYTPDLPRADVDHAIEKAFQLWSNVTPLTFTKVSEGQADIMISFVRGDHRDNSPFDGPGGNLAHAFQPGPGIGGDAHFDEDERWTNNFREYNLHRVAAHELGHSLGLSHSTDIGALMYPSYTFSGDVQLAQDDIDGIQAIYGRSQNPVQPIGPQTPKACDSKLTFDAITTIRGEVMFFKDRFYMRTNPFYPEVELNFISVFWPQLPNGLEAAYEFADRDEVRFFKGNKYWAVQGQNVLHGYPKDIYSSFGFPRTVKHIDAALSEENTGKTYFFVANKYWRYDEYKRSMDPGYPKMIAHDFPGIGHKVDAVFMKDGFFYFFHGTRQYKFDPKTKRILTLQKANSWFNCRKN

In experiment [2] the target is human Fibroblast Growth Factor Receptor 1 (FGFR1), FGFR1 (gene 2260) (UniProt P11362). Description: NVS_ENZ_hFGFR1: NovaScreen (NVS) Enzymatic Assay for human Fibroblast Growth Factor Receptor 1 (FGFR1) (AID 2283159). An outline of the steps:
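Cell-free recombinant kinase with fluorescent substrate, product separated by electrophoretic mobility shift; read 1 hour after dosing, loss of signal relative to DMSO. Initial screen in duplicate at 25 uM, actives followed in concentration series.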

Experiment [3] concerns the target rat Monoamine Oxidase, MAO-B, Central (MAOBC), Maob (gene 25750) (UniProt P19643). Briefly: NVS_ENZ_rMAOBC: NovaScreen (NVS) Enzymatic Assay for rat Monoamine Oxidase, MAO-B, Central (MAOBC) (AID 2283238). The method, boiled down: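 Cell-free radiometric assay, rat brain lysate. Read-out: scintillation counts, 1.17 h post-dosing. Screen 25 uM in duplicate; actives (e.g. ≥30% inhibition) then singleton concentration-response, max 50 uM. Activity loss fitted relative to DMSO.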

Experiment [4] relates to rat Monoamine Oxidase, MAO-A, Central (MAOAC), gene 29253. Briefly: NVS_ENZ_rMAOAC: NovaScreen (NVS) Enzymatic Assay for rat Monoamine Oxidase, MAO-A, Central (MAOAC) (AID 2283243).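 Also: potency refers to inhibition seen as signal drop below DMSO baseline.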 An outline of the steps: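 Enzyme from rat brain, cell-free radiodetection format. Counts taken at 1.5 h; activity fitted against DMSO baseline, loss of signal marking inhibition. Confirmatory concentration series followed the 25 uM duplicate screen.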

In experiment [5] the test system is guinea pig Atrionatriuretic Peptide Receptor A (ANPA), gene 100135578. Description: NVS_GPCR_gANPA: NovaScreen (NVS) G Protein-Coupled Receptor Assay for guinea pig Atrionatriuretic Peptide Receptor A (ANPA) (AID 2283291). The method, boiled down:
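Displacement of specific radioligand from guinea pig cerebellum membranes was read by scintillation after 1 h. A duplicate single-point screen at 25 uM was followed by a concentration series up to 50 uM, analysed relative to DMSO.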

For experiment [6], the target named is rat Corticotropin Releasing Factor Receptor (CRF), Crhr1 (gene 58959) (UniProt P35353). Description: NVS_GPCR_rCRF: NovaScreen (NVS) G Protein-Coupled Receptor Assay for rat Corticotropin Releasing Factor Receptor (CRF) (AID 2283300). An outline of the steps:
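Single-concentration (25 uM, duplicate) radioligand binding on rat cortical membrane preparations, counted by scintillation after 2 h. Activity scored as signal loss relative to DMSO negative control.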

Experiment [7] concerns the target Protein deacetylase HDAC6 (Homo sapiens) (UniProt Q9UBN7). Description: NVS_ENZ_hHDAC6: NovaScreen (NVS) Enzymatic Assay for human Histone Deacetylase 6 (HDAC6) (AID 2283164). An outline of the steps: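 Concentration-response runs up to 50 uM followed a duplicate 25 uM single-point screen. Deacetylase activity of recombinant human HDAC6 read by fluorescence after 1 h, with mobility-shift separation of substrate and product; DMSO as baseline.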

In experiment [8] the target is human p21 Activated Kinase 4 (PAK4), PAK4 (gene 10298) (UniProt O96013). Briefly: NVS_ENZ_hPAK4: NovaScreen (NVS) Enzymatic Assay for human p21 Activated Kinase 4 (PAK4) (AID 2283189). The method, boiled down:
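Extracted PAK4 enzyme activity read by fluorescence with mobility-shift separation 1 h after chemical addition. Duplicate single-concentration screen at 25 uM, DMSO as negative control.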

The target of experiment [9] is rat Monoamine Oxidase, MAO-B, Peripheral (MAOBP), Maob (gene 25750) (UniProt P19643). Description: NVS_ENZ_rMAOBP: NovaScreen (NVS) Enzymatic Assay for rat Monoamine Oxidase, MAO-B, Peripheral (MAOBP) (AID 2283242).
Chain of rat Monoamine Oxidase, MAO-B, Peripheral (MAOBP), Maob (gene 25750) (P19643 whole entry, looked up): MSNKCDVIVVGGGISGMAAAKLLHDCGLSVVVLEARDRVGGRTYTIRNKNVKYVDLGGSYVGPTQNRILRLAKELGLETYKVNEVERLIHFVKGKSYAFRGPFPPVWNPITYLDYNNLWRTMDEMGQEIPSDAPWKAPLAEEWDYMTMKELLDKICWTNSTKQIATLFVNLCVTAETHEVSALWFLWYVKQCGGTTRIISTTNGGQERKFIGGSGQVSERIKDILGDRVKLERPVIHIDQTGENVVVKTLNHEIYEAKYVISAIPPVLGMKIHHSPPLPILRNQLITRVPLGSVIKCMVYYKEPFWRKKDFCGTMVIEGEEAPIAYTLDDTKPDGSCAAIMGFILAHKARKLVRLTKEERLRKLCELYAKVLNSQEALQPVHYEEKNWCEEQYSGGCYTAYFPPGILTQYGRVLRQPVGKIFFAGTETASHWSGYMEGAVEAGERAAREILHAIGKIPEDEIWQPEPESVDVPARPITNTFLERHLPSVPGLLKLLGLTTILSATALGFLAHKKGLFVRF
Experiment [10] addresses Norway rat Vesicular Monoamine Transporter (VMAT2), neurotransmitter transporter, Slc18a2 (gene 25549) (UniProt Q01827). Briefly: NVS_TR_rVMAT2: NovaScreen (NVS) Transporter Assay for Norway rat Vesicular Monoamine Transporter (VMAT2), neurotransmitter transporter (AID 2283376).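 Also: actives lower the bound radioligand signal below the DMSO level.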 The method, boiled down:
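Filter-based scintillation counting of radioligand bound to rat forebrain-derived VMAT2 protein, cell-free, 1 h post-dose. Signal loss relative to DMSO control scored; single-concentration duplicate screen (25 uM) followed by concentration-response testing of actives.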

Experiment [11] has as its target bovine Gamma-Aminobutyric Acid Type A Receptor BDZ, alpha 1 site (GABARa1), GABRA1 (gene 780973) (UniProt P08219). Description: NVS_LGIC_bGABARa1: NovaScreen (NVS) Ligand-Gated Ion Channel Assay for bovine Gamma-Aminobutyric Acid Type A Receptor BDZ, alpha 1 site (GABARa1) (AID 2283321). The method, boiled down: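 Bovine cortex membrane preparation, benzodiazepine site on GABA-A alpha1; specific radioligand displacement read after 0.75 h by filtration and scintillation. Screen at 25 uM, then singleton titrations up to 50 uM; DMSO baseline.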

The target in experiment [12] is rat Gamma-Aminobutyric Acid Type A Receptor BDZ, alpha 6 site (GABARa6), Gabra6 (gene 29708) (UniProt P30191). Briefly: NVS_LGIC_rGABARa6: NovaScreen (NVS) Ligand-Gated Ion Channel Assay for rat Gamma-Aminobutyric Acid Type A Receptor BDZ, alpha 6 site (GABARa6) (AID 2283339). An outline of the steps:
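Actives from a 25 uM duplicate screen were retested in concentration series (max 50 uM). Specific radioligand displacement from rat cerebellar membranes was counted by filter-based scintillation at 1 h; DMSO served as baseline.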

The target in experiment [13] is human Epidermal Growth Factor Receptor (EGFR), EGFR (gene 1956) (UniProt P00533). Description: NVS_ENZ_hEGFR: NovaScreen (NVS) Enzymatic Assay for human Epidermal Growth Factor Receptor (EGFR) (AID 2283151). An outline of the steps:
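Cell-free kinase assay, fluorescence plus electrophoretic mobility shift separating substrate and product, read 1 hour after dosing; loss of signal vs DMSO. Duplicate screen at 25 uM, then concentration-response to 50 uM.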

Another experiment deals with PPP2CA (gene 5515) (UniProt P67775). Briefly: NVS_ENZ_hPPP2CA: NovaScreen (NVS) Enzymatic Assay for human Protein Phosphatase 2 Aatalytic subunit Alpha (PPP2CA) (AID 2283199). The method, boiled down:
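Cell-free phosphatase activity: fluorescent substrate turnover by recombinant human enzyme, resolved by mobility shift at 1.33 h. Compounds passing the 25 uM duplicate primary screen were rerun in singleton series with a 50 uM top concentration.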

For experiment [14], the target named is human Protein Tyrosine Phosphatase Receptor Type C (PTPRC), PTPRC (gene 5788) (UniProt P08575). Briefly: NVS_ENZ_hPTPRC: NovaScreen (NVS) Enzymatic Assay for human Protein Tyrosine Phosphatase Receptor Type C (PTPRC) (AID 2283212). The method, boiled down: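 Absorbance-based phosphatase activity of human PTPRC protein extracted from yeast was measured 1 h post-dosing. Compounds first tested at 25 uM in duplicate, then those passing threshold in singleton concentration series to 50 uM.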

The target of experiment [15] is human Raf-1 Proto-Oncogene, serine/threonine Kinase (RAF1), RAF1 (gene 5894) (UniProt P04049). Description: NVS_ENZ_hRAF1: NovaScreen (NVS) Enzymatic Assay for human Raf-1 Proto-Oncogene, serine/threonine Kinase (RAF1) (AID 2283216). An outline of the steps: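 Single-point screening at 25 uM (duplicate), followed by singleton concentration-response to 50 uM maximum for chemicals exceeding threshold. Enzyme activity from fluorescent substrate-product mobility-shift separation after 1 h, relative to DMSO.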

In experiment [16] the target is Voltage-dependent N-type calcium channel subunit alpha-1B (Rattus norvegicus) (UniProt Q02294). Briefly: NVS_IC_rCaChN: NovaScreen (NVS) Ion Channel Assay for rat Calcium Channel, Type N (CaChN) (AID 2283317).
For experiment [17], the target named is human NIMA (Never In Mitosis Gene A)-Related Kinase 2 (NEK2), NEK2 (gene 4751) (UniProt P51955). Description: NVS_ENZ_hNEK2: NovaScreen (NVS) Enzymatic Assay for human NIMA (Never In Mitosis Gene A)-Related Kinase 2 (NEK2) (AID 2283188). An outline of the steps:
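Compounds were first screened in duplicate at 25 uM, with actives followed up in concentration series. Recombinant NEK2 activity, cell-free, was read 1 h after dosing by fluorescence intensity after mobility-shift separation. Signal loss was scored against DMSO.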

SMILES strings stand for the structures. Results filed as inconclusive are left out. Active and inactive are the calls of the source. The calls were made as follows: active = hit-call score of the fitted dose curve at least 0.9, where 1 is the maximum; inconclusive = response in the unintended direction; inactive = score below 0.9.

As usually defined, the AC50 is the concentration giving half of the maximal activity seen.

Chain of rat Monoamine Oxidase, MAO-B, Central (MAOBC), Maob (gene 25750) (P19643 whole entry, looked up): as above
Chain of human Fibroblast Growth Factor Receptor 1 (FGFR1), FGFR1 (gene 2260) (P11362 whole entry, looked up): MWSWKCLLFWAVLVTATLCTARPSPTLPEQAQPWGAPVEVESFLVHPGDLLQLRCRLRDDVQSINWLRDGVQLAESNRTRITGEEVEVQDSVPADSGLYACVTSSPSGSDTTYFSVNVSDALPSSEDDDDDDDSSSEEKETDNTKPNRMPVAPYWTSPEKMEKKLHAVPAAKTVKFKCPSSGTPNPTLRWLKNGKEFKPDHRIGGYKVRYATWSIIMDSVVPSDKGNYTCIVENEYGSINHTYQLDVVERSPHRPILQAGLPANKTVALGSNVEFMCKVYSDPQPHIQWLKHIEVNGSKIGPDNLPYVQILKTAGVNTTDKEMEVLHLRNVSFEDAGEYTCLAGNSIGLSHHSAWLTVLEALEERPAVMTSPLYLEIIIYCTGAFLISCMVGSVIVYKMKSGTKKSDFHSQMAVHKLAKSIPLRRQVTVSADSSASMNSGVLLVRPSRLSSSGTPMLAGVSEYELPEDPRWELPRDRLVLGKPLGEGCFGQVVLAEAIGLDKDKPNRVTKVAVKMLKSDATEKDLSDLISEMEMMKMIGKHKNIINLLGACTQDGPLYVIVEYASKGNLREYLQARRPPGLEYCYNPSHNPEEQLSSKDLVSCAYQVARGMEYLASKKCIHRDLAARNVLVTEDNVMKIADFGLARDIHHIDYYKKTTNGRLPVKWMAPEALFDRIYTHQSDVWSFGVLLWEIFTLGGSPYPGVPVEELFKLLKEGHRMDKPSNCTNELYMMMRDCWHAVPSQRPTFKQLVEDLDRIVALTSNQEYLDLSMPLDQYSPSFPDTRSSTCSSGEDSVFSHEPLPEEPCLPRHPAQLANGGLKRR
Chain of Protein deacetylase HDAC6 (Homo sapiens) (Q9UBN7 whole entry, looked up): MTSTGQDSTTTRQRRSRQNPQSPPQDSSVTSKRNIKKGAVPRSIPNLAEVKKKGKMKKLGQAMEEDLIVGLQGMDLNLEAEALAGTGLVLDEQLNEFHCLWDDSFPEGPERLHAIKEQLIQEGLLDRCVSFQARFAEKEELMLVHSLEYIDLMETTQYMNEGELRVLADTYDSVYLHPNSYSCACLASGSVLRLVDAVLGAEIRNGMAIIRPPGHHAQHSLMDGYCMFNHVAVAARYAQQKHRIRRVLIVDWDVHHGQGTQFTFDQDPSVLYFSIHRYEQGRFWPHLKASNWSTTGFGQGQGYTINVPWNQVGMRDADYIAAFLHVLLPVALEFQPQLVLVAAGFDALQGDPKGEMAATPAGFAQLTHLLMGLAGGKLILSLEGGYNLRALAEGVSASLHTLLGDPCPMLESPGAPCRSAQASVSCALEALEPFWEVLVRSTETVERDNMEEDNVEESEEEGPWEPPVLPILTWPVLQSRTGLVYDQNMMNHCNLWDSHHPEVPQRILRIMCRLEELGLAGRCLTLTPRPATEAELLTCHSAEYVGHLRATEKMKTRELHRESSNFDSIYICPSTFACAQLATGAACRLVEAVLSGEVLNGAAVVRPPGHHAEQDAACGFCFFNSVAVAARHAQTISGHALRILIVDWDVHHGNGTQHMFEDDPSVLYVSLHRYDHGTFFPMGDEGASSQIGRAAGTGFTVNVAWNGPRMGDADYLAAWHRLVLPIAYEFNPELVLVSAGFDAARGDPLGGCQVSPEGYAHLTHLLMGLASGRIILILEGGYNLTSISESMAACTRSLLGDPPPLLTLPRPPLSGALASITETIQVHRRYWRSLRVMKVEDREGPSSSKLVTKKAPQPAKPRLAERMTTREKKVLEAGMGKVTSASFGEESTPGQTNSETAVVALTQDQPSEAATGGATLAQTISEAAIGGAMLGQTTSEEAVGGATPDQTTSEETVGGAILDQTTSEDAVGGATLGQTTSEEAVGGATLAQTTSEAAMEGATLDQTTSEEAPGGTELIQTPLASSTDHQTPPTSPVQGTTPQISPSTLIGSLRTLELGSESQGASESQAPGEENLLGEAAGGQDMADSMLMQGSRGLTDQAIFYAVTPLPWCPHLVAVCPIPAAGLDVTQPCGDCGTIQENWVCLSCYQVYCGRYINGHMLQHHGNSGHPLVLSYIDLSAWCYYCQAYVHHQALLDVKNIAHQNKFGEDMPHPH
Chain of rat Corticotropin Releasing Factor Receptor (CRF), Crhr1 (gene 58959) (P35353 whole entry, looked up): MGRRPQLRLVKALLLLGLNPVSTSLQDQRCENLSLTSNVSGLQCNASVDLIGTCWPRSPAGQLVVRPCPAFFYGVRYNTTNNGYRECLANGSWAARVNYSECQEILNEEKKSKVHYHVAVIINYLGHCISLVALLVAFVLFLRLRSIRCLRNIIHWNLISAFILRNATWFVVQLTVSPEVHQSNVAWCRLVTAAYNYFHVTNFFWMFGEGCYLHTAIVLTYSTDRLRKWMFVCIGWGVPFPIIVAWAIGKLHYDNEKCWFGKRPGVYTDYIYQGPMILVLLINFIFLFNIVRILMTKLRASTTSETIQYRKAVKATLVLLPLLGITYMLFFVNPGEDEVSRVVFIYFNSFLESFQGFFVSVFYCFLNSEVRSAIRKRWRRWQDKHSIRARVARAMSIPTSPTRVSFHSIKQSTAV
Chain of human NIMA (Never In Mitosis Gene A)-Related Kinase 2 (NEK2), NEK2 (gene 4751) (P51955 whole entry, looked up): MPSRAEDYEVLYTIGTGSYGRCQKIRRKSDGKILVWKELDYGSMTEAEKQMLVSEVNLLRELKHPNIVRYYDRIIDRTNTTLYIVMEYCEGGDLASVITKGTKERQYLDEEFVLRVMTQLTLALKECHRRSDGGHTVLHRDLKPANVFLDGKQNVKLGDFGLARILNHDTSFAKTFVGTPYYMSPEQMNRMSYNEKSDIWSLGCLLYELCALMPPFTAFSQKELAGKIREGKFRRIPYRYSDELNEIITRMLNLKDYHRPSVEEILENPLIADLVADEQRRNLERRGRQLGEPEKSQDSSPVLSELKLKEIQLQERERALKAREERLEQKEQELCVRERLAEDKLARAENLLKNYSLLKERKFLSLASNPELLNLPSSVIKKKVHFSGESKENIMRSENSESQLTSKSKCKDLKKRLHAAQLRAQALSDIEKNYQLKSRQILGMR
Chain of bovine Gamma-Aminobutyric Acid Type A Receptor BDZ, alpha 1 site (GABARa1), GABRA1 (gene 780973) (P08219 whole entry, looked up): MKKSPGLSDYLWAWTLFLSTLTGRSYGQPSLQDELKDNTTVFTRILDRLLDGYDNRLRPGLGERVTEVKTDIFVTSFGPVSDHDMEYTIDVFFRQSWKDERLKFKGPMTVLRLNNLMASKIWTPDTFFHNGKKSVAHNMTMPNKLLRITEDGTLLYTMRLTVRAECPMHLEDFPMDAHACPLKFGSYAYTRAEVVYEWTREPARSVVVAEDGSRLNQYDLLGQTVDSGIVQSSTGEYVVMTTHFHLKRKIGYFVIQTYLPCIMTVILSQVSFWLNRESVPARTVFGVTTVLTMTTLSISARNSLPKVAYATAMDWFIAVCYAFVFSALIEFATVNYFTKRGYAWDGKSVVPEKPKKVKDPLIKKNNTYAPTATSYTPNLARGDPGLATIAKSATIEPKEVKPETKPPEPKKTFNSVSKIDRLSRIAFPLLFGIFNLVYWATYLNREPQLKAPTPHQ
Chain of rat Gamma-Aminobutyric Acid Type A Receptor BDZ, alpha 6 site (GABARa6), Gabra6 (gene 29708) (P30191 whole entry, looked up): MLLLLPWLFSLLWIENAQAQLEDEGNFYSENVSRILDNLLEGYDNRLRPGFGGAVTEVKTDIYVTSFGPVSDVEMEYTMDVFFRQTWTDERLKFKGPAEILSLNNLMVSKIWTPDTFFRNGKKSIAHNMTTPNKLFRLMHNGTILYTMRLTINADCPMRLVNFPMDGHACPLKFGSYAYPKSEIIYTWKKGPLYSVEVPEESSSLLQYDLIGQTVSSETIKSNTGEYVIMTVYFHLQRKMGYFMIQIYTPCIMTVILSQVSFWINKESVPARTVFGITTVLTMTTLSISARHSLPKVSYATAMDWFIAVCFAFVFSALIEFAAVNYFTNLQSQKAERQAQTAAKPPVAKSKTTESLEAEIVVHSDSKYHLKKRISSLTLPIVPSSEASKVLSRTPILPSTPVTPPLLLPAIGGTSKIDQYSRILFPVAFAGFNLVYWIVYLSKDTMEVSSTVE

Turning to `Cc1ccc(S(=O)(=O)NC(=O)NN2CCCCCC2)cc1`, in experiment [1], the half-maximal activity concentration (AC50) was 6.9 µM (active). Regarding `O=C(O)c1ccccc1`, the result in experiment [2] and in [3] was inactive. For the molecule `CCc1nn(C2CCCCC2)c2cc(C3(C#N)CCC(C(=O)O)CC3)ccc12` (configuration not stated), the AC50 in experiment [1] is 12.1 µM (active).

With `Cc1cc(C)c(O)c(C)c1`, the result in experiment [2], in experiment [4], in experiment [5] and in experiment [6] was inactive. With `O=C(O)c1cccnc1`, the molecule was called inactive in experiment [1] and in experiment [3]. With `Cc1[nH]cnc1C[C@H]1CCc2c(C)c3ccccc3n2C1=O`, the outcome in experiment [7] and in [8] was inactive. For the same molecule, the concentration at half-maximal activity (AC50) in [9] is 22.2 µM (active); in [10], 0.755 µM (active). `NC(=O)NO`: the result in [7] was inactive.

Take `Cc1occc(=O)c1O`: the molecule was called inactive in experiment [7]. For `CCCc1cc(=O)[nH]c(=S)[nH]1`, the call in [7] was inactive.

As for `CC[C@H](C)[C@@H](C(=O)O)n1sc2ccccc2c1=O`, the call in [2], in experiment [11] and in experiment [12] was inactive. With `CCN(Cc1cccc(S(=O)(=O)O)c1)c1ccc(C(=C2C=CC(=[N+](CC)Cc3cccc(S(=O)(=O)O)c3)C=C2)c2ccccc2S(=O)(=O)[O-])cc1`, the half-maximal activity concentration (AC50) in [13] is 12.1 µM (active). The molecule was classed as inactive with PPP2CA (gene 5515). Take `COC(=O)[C@H]1[C@H]2C[C@@H]3c4[nH]c5cc(OC)ccc5c4CCN3C[C@H]2C[C@@H](OC(=O)c2cc(OC)c(OC)c(OC)c2)[C@@H]1OC`: the result in [13] was inactive. The concentration at half-maximal activity (AC50) in [14] was 21.1 µM (active).

On to `CCCCCCCCCCCCCCOS(=O)(=O)O`, for which, in experiment [1], the molecule was called inactive. Also, the AC50 in experiment [14] is 24.2 µM (active).

On to `CCCCCCC(=O)O`, for which the call in [7] was inactive. As for `Cc1ccc([N+](=O)[O-])cc1N`, the molecule was called inactive in experiment [1]. Moreover, the concentration at half-maximal activity (AC50) in experiment [3] is 14.7 µM (active); in [9], 26.1 µM (active). Take `CCCCN1C(=O)[C@@H]([C@H](O)C2CCCCC2)NC(=O)C12CCN(Cc1ccc(Oc3ccc(C(=O)O)cc3)cc1)CC2`: the result in [1] and in experiment [9] was inactive. On to `COC(=O)CCCCC(=O)OC`, for which the outcome in experiment [2], in [15] and in experiment [16] was inactive. Regarding `C1CCC(SSC2CCCCC2)CC1`, the result in experiment [7] and in [6] was inactive. Consider `CC(CO)OC(C)CO` (configuration not stated) (tested in a mixture with another compound), for which the molecule was called inactive in experiment [7]. For `CN(C)CCCN1c2ccccc2Sc2ccc(Cl)cc21`, the molecule was classed as inactive in experiment [2] and in experiment [11]. As to `CCc1cc(C2=C(C(=O)O)N(c3ccccc3C(F)(F)F)S(=O)(=O)c3ccccc32)cc2c1OCO2`, in experiment [1], the half-maximal activity concentration (AC50) is 12.3 µM (active). For the molecule `CC(N)=O`, the call in [7], in experiment [9] and in experiment [4] was inactive.

For `c1ccc(C(O[C@@H]2CCCN(CCc3ccc4c(c3)OCO4)C2)c2ccccc2)cc1`, the molecule was called inactive in [17]. Besides, the concentration at half-maximal activity (AC50) in experiment [9] is 22 µM (active). As to `CCCCC=O`, the molecule was classed as inactive in experiment [17].
